This passage reports normalised signal (fraction of DMSO) and z-score results from PubChem BioAssay AID1224903 (Bradner/Qi Labs at DFCI, 2016).

The campaign covered roughly 66,000 compounds. About 720 (1.1%) were called active. Cut-off read from the data, not from the text of the source: active = normalised signal below about 0.5; inactive = the rest, inconclusive results apart. Many of the other results were omitted from the sample, so actives are more common in it than they were.

The target of this assay is Chromobox protein homolog 7 (Homo sapiens) (UniProt O95931). The assay is described as follows: blockers of CBX7 binding to H3K27me3 peptide – biochemical, AlphaScreen, primary screen (AID 1224903). The note with it: AlphaScreen His6-CBX7 / biotin-H3K27me3 peptide binding, stronger effect = lower value; z-score: measured here: z-score of CBX7 signal.
Chromobox protein homolog 7 (Homo sapiens), sequence (O95931 whole entry, looked up): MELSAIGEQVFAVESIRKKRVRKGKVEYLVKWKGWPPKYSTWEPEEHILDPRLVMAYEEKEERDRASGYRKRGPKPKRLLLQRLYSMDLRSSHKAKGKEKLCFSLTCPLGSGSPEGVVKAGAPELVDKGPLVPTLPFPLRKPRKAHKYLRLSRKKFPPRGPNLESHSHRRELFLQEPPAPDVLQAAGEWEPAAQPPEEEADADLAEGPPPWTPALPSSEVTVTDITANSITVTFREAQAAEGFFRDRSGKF
Regarding `Cc1ccc2c(c1)C(c1ccc(F)cc1)N(C(=O)c1ccc(S(=O)(=O)N3CCCC3)cc1)CC(=O)N2` (centres undefined), the normalised signal (fraction of DMSO) is 0.859 (inactive) and the z-score came to -1.94.

As for `COc1ccc(CCNC(=O)CCc2c(C)nc3c(c(C)nn3-c3ccc(C)cc3)c2C)cc1OC`, the normalised signal (fraction of DMSO) is 1.07 (inactive) and the z-score was 1.56.

On to `Cc1ccc(Nc2cc(C(=O)O)c3ccccc3n2)cc1`, for which the normalised signal (fraction of DMSO) is 1.11 (inactive) and the z-score is 1.21.

On to `COc1ccc(CCNC(=O)CSc2nnc(CNC(=O)c3cccs3)o2)cc1OC`, for which the normalised signal (fraction of DMSO) was 0.975 (inactive) and the z-score is -0.715.

`CCN1CCN(CCCNC(=O)c2ccc3c(c2)N(Cc2ccc(F)cc2)CCS3)CC1`: the normalised signal (fraction of DMSO) is 0.904 (inactive) and the z-score was -4.6.

For the compound `CCCN1CCN(CCCNC(=O)CN2C(=O)COc3ccccc32)CC1`, the normalised signal (fraction of DMSO) was 1.01 (inactive) and the z-score was 0.274.

Take `Cc1ccc(OCc2nc(C#N)c(N3CCCC3)o2)cc1`: the normalised signal (fraction of DMSO) is 0.417 (active) and the z-score is -10.6.

With `COc1ccc(C2CC(=O)N(CC(=O)Nc3ccc(C)c(Cl)c3)c3ccccc3S2)cc1` (centres undefined), the normalised signal (fraction of DMSO) was 0.931 (inactive) and the z-score is -1.15.

On to `Cc1ccc2oc(-c3cc(NC(=O)c4cccc(F)c4)ccc3Cl)nc2c1`, for which the normalised signal (fraction of DMSO) was 0.889 (inactive) and the z-score was -0.255.

Consider `COc1cccc(-n2ccnc2SCC(=O)Nc2ccc(Br)cc2)c1`, for which the normalised signal (fraction of DMSO) is 0.458 (active) and the z-score was -0.719.

For the compound `CC1CCC(NC(=O)C2c3ccccc3C(=O)N2Cc2ccc3c(c2)OCO3)CC1` (centres undefined), the normalised signal (fraction of DMSO) is 1.04 (inactive) and the z-score was 0.918.

Take `CC1CCN(c2nc3ccc(C(=O)NCCCN4C(C)CCCC4C)cc3s2)CC1` (centres undefined): the normalised signal (fraction of DMSO) was 1.41 (inactive) and the z-score is 3.88.

`Cc1ccc(C(=O)N2CC(=O)Nc3ccc(F)cc3C2c2ccc(F)cc2)cc1` (centres undefined): the normalised signal (fraction of DMSO) is 1.01 (inactive) and the z-score is 0.159.

In the case of `COc1ccc2[nH]c(C)c(CCNS(=O)(=O)c3cc(Br)ccc3OC)c2c1`, the normalised signal (fraction of DMSO) is 0.363 (active) and the z-score was -0.634.

Turning to `COC(CNC(=O)c1csc2c1CCCCC2)OC`, the normalised signal (fraction of DMSO) is 0.834 (inactive) and the z-score turned out to be -2.13.

Consider `COc1ccc2c(c1OC)C(=O)N(c1ncn[nH]1)C2`, for which the normalised signal (fraction of DMSO) was 0.25 (active) and the z-score is -16.

As to `Cc1ccc(-c2nc3ncccc3o2)cc1NC(=O)c1ccc(Br)cc1`, the normalised signal (fraction of DMSO) was 0.923 (inactive) and the z-score was -0.643.

On to `Cc1cc(NC(=O)CSc2nnc(-c3ccc(Cl)s3)o2)no1`, for which the normalised signal (fraction of DMSO) is 1.1 (inactive) and the z-score was 1.02.

Regarding `CCOC(=O)c1cnc2c(C)cc(C)cc2c1Nc1cccc(OC)c1`, the normalised signal (fraction of DMSO) is 1.03 (inactive) and the z-score worked out at 0.43.

With `Fc1cnc(Nc2ccc(Cl)cc2)nc1Nc1ccc(Cl)cc1`, the normalised signal (fraction of DMSO) is 1.05 (inactive) and the z-score amounted to 0.523.

Take `O=C(Cn1nc(-c2ccccc2)c2cc(Cl)ccc21)NCc1ccccc1`: the normalised signal (fraction of DMSO) is 1.08 (inactive) and the z-score is 2.18.

Take `Cc1cc(NCC(C)c2ccccc2)n2ncnc2n1` (centres undefined): the normalised signal (fraction of DMSO) is 1.03 (inactive) and the z-score is 0.546.

Turning to `Cc1ccc(-n2c(Cc3cccn3C)nnc2SCC(=O)Nc2ccc(C)c(Cl)c2)cc1`, the normalised signal (fraction of DMSO) is 0.926 (inactive) and the z-score is -1.77.

In the case of `CCN(CCCNC(=O)c1c[nH]c2ccc(S(=O)(=O)N(CC)CC)cc2c1=O)c1cccc(C)c1`, the normalised signal (fraction of DMSO) is 0.423 (active) and the z-score is -6.22.

With `COc1ccc(-c2[nH]c(-c3ccc(C)cc3)nc2SCC(=O)Nc2ccc(F)cc2)cc1OC`, the normalised signal (fraction of DMSO) was 0.756 (inactive) and the z-score stood at -11.6.

On to `CCN(CCCNC(=O)C(C)N1C(=O)COc2ccc(C)cc21)c1ccccc1` (centres undefined), for which the normalised signal (fraction of DMSO) is 0.631 (inactive) and the z-score turned out to be -6.67.

With `COc1ccc(NC2CC(=O)N(Cc3ccccc3)C2=O)cc1` (centres undefined), the normalised signal (fraction of DMSO) is 1.18 (inactive) and the z-score was 0.412.

With `Cc1ccc(Cn2nnc3c(=O)n(Cc4c(F)cccc4Cl)cnc32)cc1`, the normalised signal (fraction of DMSO) was 0.864 (inactive) and the z-score is -2.23.

Consider `O=C(NC1CC1)c1ccc2c(c1)NC(=O)c1ccccc1N2`, for which the normalised signal (fraction of DMSO) was 0.861 (inactive) and the z-score was -2.13.

In the case of `CCCn1cnc2cc(NCc3cc(OC)ccc3OC)ccc21`, the normalised signal (fraction of DMSO) was 0.919 (inactive) and the z-score is -2.03.

Turning to `Cc1ccc(Cn2c(=O)cc(C(=O)NC3CC3)c3ccccc32)cc1`, the normalised signal (fraction of DMSO) was 0.912 (inactive) and the z-score was found to be -0.873.

Take `CCC(C)NC(=O)c1ccc2nc(N3CCOCC3)sc2c1` (centres undefined): the normalised signal (fraction of DMSO) was 1.08 (inactive) and the z-score worked out at 3.28.

For the compound `CCCCCC(O)(CCN1CCCCC1)c1ccccc1` (centres undefined), the normalised signal (fraction of DMSO) is 1.09 (inactive) and the z-score is 2.44.

For the compound `COc1ccc(-c2noc(CCC(=O)NCc3cccc(OC)c3)n2)cc1`, the normalised signal (fraction of DMSO) was 0.872 (inactive) and the z-score is -1.96.

Turning to `CC(C)n1cnc2cc(NCc3ccccc3Cl)ccc21`, the normalised signal (fraction of DMSO) was 0.463 (active) and the z-score was -15.4.

As to `O=C(COc1ccc(Cl)cc1)NCc1nnc(SCC(=O)NCC2CCCO2)o1` (centres undefined), the normalised signal (fraction of DMSO) was 1.04 (inactive) and the z-score was 1.76.

Take `COc1ccccc1N1CCN(C(c2cccs2)C(C)NC(=O)c2ccc3c(c2)OCO3)CC1` (centres undefined): the normalised signal (fraction of DMSO) was 0.905 (inactive) and the z-score is -2.32.

With `O=C(NCc1ccccc1)C1CCN(c2nc3ccccc3o2)CC1`, the normalised signal (fraction of DMSO) was 1.02 (inactive) and the z-score amounted to 0.778.

In the case of `CCCCc1ccc(NC(=O)CSc2nccn2-c2cccc(C)c2C)cc1`, the normalised signal (fraction of DMSO) was 0.742 (inactive) and the z-score was -0.258.

Regarding `CC1CCN(c2c(NCc3ccc(C(=O)NCc4ccccc4)cc3)c(=O)c2=O)CC1`, the normalised signal (fraction of DMSO) was 0.993 (inactive) and the z-score was -0.292.

For `O=C(Nc1ccccc1Cl)N1CCCCC1c1cccnc1` (centres undefined), the normalised signal (fraction of DMSO) is 0.995 (inactive) and the z-score is -0.051.

`COc1cc(OC)cc(C(=O)Nc2ccc(-c3nc4ccccc4o3)c(O)c2)c1`: the normalised signal (fraction of DMSO) was 0.956 (inactive) and the z-score was determined as -0.356.

Turning to `Cc1cc(Br)ccc1NC(=O)CNC(=O)Cn1c(C)cc2ccccc2c1=O`, the normalised signal (fraction of DMSO) was 1.18 (inactive) and the z-score was found to be 1.84.

Regarding `CN(C)S(=O)(=O)c1ccc(C(=O)Nc2nnc(C3CC3)o2)cc1`, the normalised signal (fraction of DMSO) is 0.379 (active) and the z-score is -14.

On to `COc1cccc(-c2nc(CS(=O)(=O)CC(=O)NCCCN(CC(C)C)CC(C)C)c(C)o2)c1`, for which the normalised signal (fraction of DMSO) was 1.42 (inactive) and the z-score was 3.56.

In the case of `O=C(O)c1ccc(Nc2nc(-c3ccccc3)c3cc(Br)ccc3n2)cc1`, the normalised signal (fraction of DMSO) was 1.05 (inactive) and the z-score was 2.04.

For the compound `Cc1ccc(-c2nnc(Nc3ccc(OCC(N)=O)cc3)c3ccccc23)cc1S(=O)(=O)NC(C)C`, the normalised signal (fraction of DMSO) was 0.723 (inactive) and the z-score is -5.21.

For `Cc1ccc(OCC(=O)Nc2cccc(-c3nc4ncccc4o3)c2)cc1`, the normalised signal (fraction of DMSO) is 1.02 (inactive) and the z-score is 0.227.

Turning to `COc1ccc(-n2c3c(cc(C(=O)NC(C)(C)C)c2=O)C(=O)CC(C)(C)C3)cc1`, the normalised signal (fraction of DMSO) is 1.06 (inactive) and the z-score was 0.667.

For `COCCCNC(=O)c1c[nH]c2ccc(S(=O)(=O)N(C)c3cccc(C)c3)cc2c1=O`, the normalised signal (fraction of DMSO) is 1.02 (inactive) and the z-score was 0.264.

With `O=C(Nc1ccccc1C(=O)Nc1ccccc1)c1cccc(S(=O)(=O)N2CCCCC2)c1`, the normalised signal (fraction of DMSO) was 0.764 (inactive) and the z-score was -2.54.

Consider `Cc1ccc(CNC(=O)c2c(-c3ccccc3)noc2C)cc1`, for which the normalised signal (fraction of DMSO) is 1.03 (inactive) and the z-score is 0.952.
